Test results: PubChem BioAssay (NCATS)
Inconclusive results are not listed. Where a call stands in place of a potency, no number is given. Unmarked numbers belong to inactive results. The source made the active and inactive calls. Calls come from the whole dose curve; as a rule, active = well fitted inhibition curve with a large enough effect; inconclusive = small, poorly fitted or top-dose-only effect; inactive = no such curve, though single readings can be large or run the other way.

Test: Primary fluorescence-based thiol-reactive (MSTI) qHTS assay for identification of artifact compounds. (AID 1845221); note: nearly all actives have a fitted effect of over 65% in size;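 for activity change, negative = thiol reactive: thiol-reactive compounds lower the probe fluorescence signal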
Details: MSTI thiol-reactivity probe, 1 h; series mostly up to 53.8 µM
Procedure, shortened: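 One-hour, room-temperature, dark incubation of compound with 4 uM MSTI in PBS (pH 7.4, 2% DMSO) precedes a fluorescence read at 525 nm excitation, 598 nm emission; Hill-equation fitting yields concentration-response values.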
Potency is the fitted concentration of half-maximal effect.

SMILES | Potency | activity change, negative = thiol reactive
CC(C)CC(=O)O[C@@H]1OC=C(CO[C@@H]2O[C@H](CO)[C@@H](O)[C@H](O)[C@H]2O)[C@H]2[C@@H]3O[C@H]3[C@@](O)(CO)[C@@H]12 | inactive | 
C/C=C/C=C/C=C/C(=O)OC1C=C(C=O)C(O)(C(=O)O)C2(C)CCCC(C)(C)C12 (stereo not drawn) | 5.82 µM (active) | 
CC(CCC1(O)OC2CC3C4CCC5CC(O[C@@H]6O[C@H](CO)[C@@H](O)[C@H](O)[C@H]6O[C@@H]6O[C@@H](C)[C@H](O)[C@@H](O)[C@H]6O)C(O)CC5(C)C4CCC3(C)C2C1C)CO[C@@H]1O[C@H](CO)[C@@H](O)[C@H](O)[C@H]1O (stereo partly drawn) |  | 141% [at 11.5 µM]
Cc1nc(Nc2n[nH]c3c2CN(C(=O)NC(CN(C)C)c2ccccc2)C3(C)C)c2sccc2n1 (stereo not drawn) | inactive | 
CC(=O)OCC1(O)CCC2C(COC3OC(CO)C(O)C(O)C3OC(=O)/C=C/c3ccc(O)cc3)=COC(OC(=O)CC(C)C)C21 (stereo not drawn) | inactive | 
CC1=CC(=O)[C@H]2C(C)(C)CCC[C@]2(C)[C@@]1(O)CO | inactive | 
CC1CCC2C(C)(C)[C@@H](O)CC[C@]2(C)C12Cc1c(O)cc3c(c1O2)CN(C(CCC(=O)O)C(=O)O)C3=O (stereo partly drawn) | inactive | 
CCCC(=O)NCCc1csc(-c2ccc(Cl)cc2)n1 | inactive | 
CC1(C)CCC2(C(=O)OC3OCC(O)C(O)C3O)CCC3(C)C(=CCC4C5(C)CC(O)C(OC6OC(COC7OCC(O)C(O)C7O)C(O)C(O)C6O)C(C)(C)C5CCC43C)C2C1 (stereo not drawn) |  | -15.2% [at 11.5 µM]
CC(C)=CC/C=C(\C)[C@H]1CC[C@]2(C)[C@@H]1[C@H](O)C[C@@H]1[C@@]3(C)CC[C@H](O)C(C)(C)[C@@H]3[C@@H](O[C@@H]3O[C@H](CO)[C@@H](O)[C@H](O)[C@H]3O)C[C@]12C | inactive | 
CC1OC(OC2C(O)C(OC3CCC4(C)C(CCC5(C)C4CC=C4C6CC(C)(COC7OC(CO)C(O)C(O)C7O)CC(O)C6(C)CCC45C)C3(C)C)OC(C(=O)O)C2O)C(O)C(O)C1OC1OCC(O)C(O)C1O (stereo not drawn) |  | 24.3% [at 11.5 µM]
C=C1C(=O)OC2C1CCC(=C)C1CC(OC(C)=O)C(=C)C12 (stereo not drawn) | 18.9 µM (active) | 
CC1=C(C(=O)O)/C(=C/CO[C@@H]2O[C@H](COC(=O)/C=C/c3ccc(O)cc3)[C@@H](O)[C@H](O)[C@H]2O)C(O)C1 (stereo partly drawn) | 1.46 µM (active) | 
Cc1nc(C)c(-c2ccc(C3CCC(CC(=O)O)CC3)cc2)nc1C(N)=O (stereo not drawn) | inactive | 
Cn1cc(S(=O)(=O)c2ccc(Cl)cc2)c2cccc(N3CCNCC3)c21 | inactive | 
CC(C)=CCC/C(C)=C/CO[C@@H]1O[C@H](CO)[C@@H](O)[C@H](O)[C@H]1O | inactive | 
CNC(=O)c1ccccc1Nc1cc(Nc2ccc(N3CCOCC3)cc2OC)ncc1C(F)(F)F | 1.5 µM (active) | 

SMILES | Potency | activity change, negative = thiol reactive
O=C(c1cc2c(cc1F)OC(c1ccc(F)cc1)(c1ccc(Cl)cc1Cl)O2)N1CCOCC1 (stereo not drawn) | inactive | 
COC(=O)/C=C/C12COC(C)(C)C1C(O)C(OC(C)=O)C1(C)C2CCC2(C)C(c3ccoc3)OC(=O)C3OC321 (stereo not drawn) | inactive | 
CC(C)(C)NC(=O)[C@@H](c1cccnc1)N(C(=O)c1ccco1)c1ccc(C(C)(C)C)cc1 | inactive | 
C=C(CCC1=C(C)[C@H]2[C@H](CC3[C@@H]4CC=C5C[C@@H](O)C[C@@H](O)[C@]5(C)C4[C@H](O)C[C@@]32C)O1)CO[C@@H]1O[C@H](CO)[C@@H](O)[C@H](O)[C@H]1O (stereo partly drawn) | inactive | 
CC1CCC2(C=O)C(CO)=CCCC2C1(C)CC(=O)O (stereo not drawn) | 3.36 µM (active) | 
CC1CCC23COC(=O)C2=CC(O)CC3C1(C)CCC1=CC(O)OC1=O (stereo not drawn) | 3.29 µM (active) | 
CC(=O)N1CCN(C(=O)Cc2ccc(Nc3ncc(F)c(Nc4ccc(C(=O)Nc5ccccc5Cl)cc4)n3)cc2)CC1 | inactive | 
CCC(C)C(=O)O[C@H]1CCC=C2C=C[C@H](C)[C@H](CC[C@@H](O)C[C@@H](O)CC(=O)O)[C@H]21 (stereo partly drawn) | inactive | 
Cc1cc2c(c(=O)[nH]1)OC(C(O)CC(C)C)O2 (stereo not drawn) | inactive | 
CC(C)C(NC(=O)c1ccc2ccccc2n1)C(=O)NC(CC(=O)O)C(=O)COc1c(F)cccc1F (stereo not drawn) | inactive | 
CCC(O)C(C)C1CCC(C(C)C(=O)O)O1 (stereo not drawn) | 10.6 µM (active) | 
C=C1CCC2C(C)(C)C(O)CCC2(C)C1CCC(C)CCO (stereo not drawn) | 16.5 µM (active) | 
CC(=O)OC1/C(C)=C/C(=O)C(OC(C)=O)C(C)(C)/C=C/C(C)C(=O)C2(OC(C)=O)CC(C)C(OC(=O)c3ccccc3)C12 (stereo not drawn) | inactive | 
CC1=CC(=O)C2C(C)(C)CCC[C@]2(C)[C@H]1CO (stereo partly drawn) | inactive | 
CC[C@]1(O)CC2CN(CCc3c([nH]c4ccccc34)[C@@](C(=O)OC)(c3cc4c(cc3OC)N(C)[C@H]3[C@@](O)(C(=O)OC)[C@H](OC(C)=O)[C@]5(CC)C=CCN6CC[C@]43[C@@H]65)C2)C1 (stereo partly drawn) | inactive | 
CO[C@H]1/C=C/C=C/C=C/C[C@H](OC(=O)[C@@H](C)NC(=O)C2CCCCC2)[C@H](C)[C@@H](O)/C(C)=C/CCc2cc(O)cc(c2)NC(=O)C1 | 5.61 µM (active) | 
